Test results reported in PubChem BioAssay AID1345085 (National Center for Advancing Translational Sciences (NCATS), 2018).
Results filed as inconclusive are left out. Activity calls are given as the source filed them. Calls come from the whole dose curve; as a rule, active = well fitted cell-killing curve with a large enough effect; inconclusive = small, poorly fitted or top-dose-only effect, or effect the other way; inactive = no such curve, though single readings can be large or run the other way.

What follows are compounds tested on Es-2 (assay: Confirmatory qHTS for gynecologic anti-cancer compounds from libraries of approved drugs and bioactive compounds). Details: gynecologic cancer cell panel viability, ATPlite luminescence, 48 h; series mostly up to 57.6 µM; activity change, negative = viability loss: at the top concentration.
Procedure, shortened: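 ATP-based luminescent viability (ATPlite) after 48 h drug treatment at 37 °C, 5% CO2, across 57.5 uM–0.977 nM in 1:3 steps. Cells seeded at 1,000 per well 16 h beforehand; IC50 values computed, HEK 293T as selectivity control.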
% is set by controls: 0 for no effect and ±100 for the full control effect; potency is the fitted concentration of half-maximal effect.
Note: nearly all actives have a fitted effect of over 55% in size.

Row | Structure (SMILES) | Potency | activity change, negative = viability loss
1 | COc1cccc2c1C(=O)c1c(O)c3c(c(O)c1C2=O)C[C@@](O)(C(=O)CO)C[C@@H]3O[C@H]1C[C@H](N)[C@H](O[C@@H]2CCCCO2)[C@H](C)O1 | 7.69 µM (active) | 
2 | NCCOc1cc(C(=O)Nc2cc(OCCN)c3ccccc3n2)nc(C(=O)Nc2cc(OCCN)c3ccccc3n2)c1 |  | 4.63% (inactive)
3 | CC(C)C[C@H](NC(=O)[C@H](CCc1ccccc1)NC(=O)CN1CCOCC1)C(=O)N[C@@H](Cc1ccccc1)C(=O)N[C@@H](CC(C)C)C(=O)[C@@]1(C)CO1 | 3.06 µM (active) | 
4 | COc1cc(F)c(F)c(Nc2ccc(I)cc2F)c1NS(=O)(=O)C1(CC(O)CO)CC1 (stereo unspecified) | 3.85 µM (active) | 
5 | COc1ccc2c(c1OC)C(=O)O[C@@H]2[C@H]1c2c(cc3c(c2OC)OCO3)CCN1C |  | -1.17% (inactive)
6 | CS(=O)(=O)c1ccc(C(=O)Nc2ccc(Cl)c(-c3ccccn3)c2)c(Cl)c1 |  | 5.55% (inactive)
7 | CN1C(=O)C(Cc2c[nH]c3ccccc23)NC1=S (stereo unspecified) |  | -13.7% [at 19.5 µM] (inactive)
8 | O=C(c1ccc(F)c(F)c1Nc1ccc(I)cc1F)N1CC(O)([C@@H]2CCCCN2)C1 | 17.2 µM (active) | 
9 | CC(C)C[C@H](NC(=O)[C@@H](NC(=O)c1cccc(-c2ccccc2)n1)[C@@H](C)O)B(O)O | 0.0685 µM (active) | 
10 | CCN(CC)CCOc1ccc(/C(=C(\Cl)c2ccccc2)c2ccccc2)cc1 | 398 µM (active) | 
11 | Nc1nc(=S)c2[nH]cnc2[nH]1 | 3.43 µM (active) | 
12 | CC1=C(CO)C(=O)O[C@@H]([C@@H](C)[C@H]2CC[C@H]3[C@@H]4C[C@H]5O[C@]56[C@@H](O)C=CC(=O)[C@]6(C)[C@H]4CC[C@]23C)C1 | 2.66 µM (active) | 
13 | COc1cc2c(c(OC)c1OC)-c1ccc(OC)c(=O)cc1[C@@H](NC(C)=O)CC2 | 0.0708 µM (active) | 
14 | CCN(CC)CCNC(=O)c1c(C)[nH]c(/C=C2\C(=O)Nc3ccc(F)cc32)c1C | 25.1 µM (active) | 
15 | Cc1cnc(Nc2cccc(CN3CCOCC3)c2)nc1Nc1cccc(S(=O)(=O)NC(C)(C)C)c1 | 6.11 µM (active) | 
16 | O=c1[nH]c(=O)n([C@H]2C[C@H](O)[C@@H](CO)O2)cc1Br |  | 5.77% (inactive)
17 | CCCCc1oc2ccc(NS(C)(=O)=O)cc2c1C(=O)c1ccc(OCCCN(CCCC)CCCC)cc1 | 24.3 µM (active) | 
18 | CCOc1cc2ncc(C#N)c(Nc3ccc(F)c(Cl)c3)c2cc1NC(=O)/C=C/CN(C)C | 24.3 µM (active) | 

Row | Structure (SMILES) | Potency | activity change, negative = viability loss
19 | Cc1cc(C2CCCCC2)n(O)c(=O)c1 | 9.94 µM (active) | 
20 | S=c1nc[nH]c2nc[nH]c12 | 3.85 µM (active) | 
21 | Cc1cc(Nc2cc(N3CCN(C)CC3)nc(/C=C/c3ccccc3)n2)n[nH]1 | 24.3 µM (active) | 
22 | CCCCN(CCCC)C(=O)CN1C[C@H](c2ccc3c(c2)OCO3)[C@@H](C(=O)O)[C@@H]1c1ccc(OC)cc1 |  | 20.6% (inactive)
23 | CC(C)C[C@H](NC(=O)[C@H](Cc1ccccc1)NC(=O)c1cnccn1)B(O)O | 0.0611 µM (active) | 
24 | CCS(=O)(=O)c1cccc(-c2cc(C(=O)NC3CCN(C)CC3)c(C)c3[nH]c4ncc(C)cc4c23)c1 | 5.99 µM (active) | 
25 | FC(F)(F)c1ccc(/C=C/c2nc(COc3ccc(CCCCn4ccnn4)cc3)co2)cc1 | 24.3 µM (active) | 
26 | C1CCC(C(CC2CCCCN2)C2CCCCC2)CC1 (stereo unspecified) | 24.3 µM (active) | 
27 | Cc1nc(N)nc(N)c1-c1ccc(Cl)c(Cl)c1 | 1.37 µM (active) | 
28 | CN1CCN(c2ccc(OC(F)(F)F)c(Nc3ncc4c(n3)-c3c(c(C(N)=O)nn3CCO)CC4)c2)CC1 | 0.217 µM (active) | 
29 | CC(C)Oc1ccc2c(=O)c(-c3ccccc3)coc2c1 | 9.68 µM (active) | 
30 | COC(C(=O)N1Cc2[nH]nc(NC(=O)c3ccc(N4CCN(C)CC4)cc3)c2C1)c1ccccc1 (stereo unspecified) |  | 30.1% (inactive)
31 | O=c1c(-c2ccc(O)cc2)coc2cc(O)cc(O)c12 | 17.2 µM (active) | 
32 | CCS(=O)(=O)N1CCN(c2ccc(Nc3ncc(C(N)=O)c(NC4CC4)n3)cc2)CC1 |  | -23% (inactive)
33 | CCN(CC)CCCC(C)Nc1ccnc2cc(Cl)ccc12 (stereo unspecified) |  | -3.69% [at 19.5 µM] (inactive)
34 | CN(C)C(CCOc1cccc2ccccc12)c1ccccc1 (stereo unspecified) |  | -16.9% (inactive)
35 | Oc1cn2c(n1)Nc1ccc(Cl)c(Cl)c1C2 |  | -1.22% [at 19.5 µM] (inactive)
36 | CC[C@H](Nc1ncnc2nc[nH]c12)c1nc2cccc(F)c2c(=O)n1-c1ccccc1 |  | 8.76% [at 10.7 µM] (inactive)
